JMJD2E inh: qHTS Assay for Inhibitors of Human Jumonji Domain Containing 2E (JMJD2E); Lysine-specific demethylase 4E (Homo sapiens), B2RXH2; JMJD2E catalytic domain, FDH-coupled NADH fluorescence (FDH is formaldehyde dehydrogenase); Potency, µM (doses to about 57.1 µM), for inactives: at the highest dose activity change, negative = inhibition, most hits filed as inhibitors; 1.6% of 230,000 active; active means well fitted inhibition curve with a large enough effect, not every such curve was filed as active; inconclusive means small, poorly fitted or top-dose-only effect, or another doubt; inactive means no such curve, though single readings can be large or run the other way;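 further: potency means the concentration at half of the fitted maximal effect; 0% = wells with enzyme and -100% = buffer wells without enzyme; nearly all actives have a fitted effect of over 50% in size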
ALDH1A1 inh-1: qHTS Assay for Inhibitors of Aldehyde Dehydrogenase 1 (ALDH1A1). Purified ALDH1A1, NADH fluorescence, propionaldehyde substrate. Potency, µM (doses to about 75.3 µM), without a hit: at the highest dose activity, negative = inhibition, most hits filed as inhibitors. AID 1030, 2008. 7.3% of 220,000 active; active means well fitted inhibition curve with a large enough effect, not every such curve was filed as active; inconclusive means small, poorly fitted or top-dose-only effect, or another doubt; inactive means no such curve, though single readings can be large or run the other way;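 further: potency means the concentration at half of the fitted maximal effect; plate controls were no enzyme wells and a reference inhibitor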
Target sequence (P00352 whole entry, looked up): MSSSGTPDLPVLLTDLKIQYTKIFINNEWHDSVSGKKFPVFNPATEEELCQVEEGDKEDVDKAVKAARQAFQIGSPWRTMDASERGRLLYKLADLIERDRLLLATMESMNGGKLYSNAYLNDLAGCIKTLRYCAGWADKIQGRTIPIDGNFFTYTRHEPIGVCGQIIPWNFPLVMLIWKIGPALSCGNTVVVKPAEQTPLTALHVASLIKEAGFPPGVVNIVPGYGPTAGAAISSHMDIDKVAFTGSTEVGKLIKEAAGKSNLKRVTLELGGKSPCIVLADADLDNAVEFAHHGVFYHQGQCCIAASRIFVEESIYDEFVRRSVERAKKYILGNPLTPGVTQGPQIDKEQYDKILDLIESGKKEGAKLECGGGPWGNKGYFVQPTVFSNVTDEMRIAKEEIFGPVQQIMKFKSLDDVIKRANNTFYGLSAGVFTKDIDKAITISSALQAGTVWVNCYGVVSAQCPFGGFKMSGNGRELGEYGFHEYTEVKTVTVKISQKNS
G9a block: qHTS Assay for Inhibitors of Histone Lysine Methyltransferase G9a | G9a H3K9 monomethylation, AlphaScreen, 2 h | Potency, µM (top dose mostly 102 µM), for inactives: at the top dose activity, negative = inhibition, most hits filed as inhibitors | 8.8% of 350,000 active; further: potency means the concentration at half of the fitted maximal effect; on the % scale 0 is the no-effect control and ±100 the full control effect; nearly all actives have a fitted effect of over 75% in size
Target sequence (Q96KQ7 913-1193 limits assumed): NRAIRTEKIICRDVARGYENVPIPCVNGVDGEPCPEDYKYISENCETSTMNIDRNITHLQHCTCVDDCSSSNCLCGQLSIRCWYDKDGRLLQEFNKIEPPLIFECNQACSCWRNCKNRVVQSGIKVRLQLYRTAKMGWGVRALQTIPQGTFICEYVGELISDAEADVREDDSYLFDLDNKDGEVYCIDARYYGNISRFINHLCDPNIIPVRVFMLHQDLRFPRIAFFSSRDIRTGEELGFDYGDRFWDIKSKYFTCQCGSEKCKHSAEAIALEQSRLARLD
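Chemiluminescent proximity detection of H3K9 monomethylation, read after 10 min bead incubation in the dark. Reaction: 20 nM G9a, 500 nM biotin-H3K9 peptide, 20 uM SAM cofactor, 2 h, room temperature, following 15 min enzyme-compound preincubation.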
miR-21 act: qHTS Assay for Modulators of miRNAs and/orActivators of miR-21. HeLa miR-21 FLuc reporter, luciferase, 48 h. AID 2288, 2010. Potency, µM (doses to about 38.3 µM), for the others: at the highest dose activity change, positive = activation, most hits filed as activators. 340,000 tested, under 10 active;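 further: % of control where 0% means no effect; miR-21 action dims this reporter so a rising signal means less miR-21 action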
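Compounds were titrated across several concentrations (up to approximately 40 uM) and incubated 48 hours with HeLa miR-21-FLuc reporter cells (miR-21 target sequence downstream of FLuc, endogenous miR-21). Readout was firefly luciferase luminescence after lytic detection reagent.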
Sfp PPTase inh: qHTS Assay for Inhibitors of Bacillus subtilis Sfp phosphopantetheinyl transferase (PPTase); Potency, µM, inactives show largest response in the series, negative = inhibition, usual class: inhibitors; 3.5% of 310,000 active; Biochemical Sfp PPTase activity, qHTS; AID 1490, 2009;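 further: the enzyme is Sfp with the accession as filed and its product quenches rhodamine fluorescence; potency means the concentration at half of the fitted maximal effect; 0% = enzyme reaction without inhibitor and -100% = no enzyme wells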
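With Hepes-Na pH 7.6 buffer containing 10 mM MgCl2, Sfp (15 nM) modified BHQ-2-YbbR (12.5 uM) using rhodamine-CoA (5 uM). Two reads 30 minutes apart at 525/598 nm yielded each well's rate.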
LMNA splice mod: qHTS Assay for Modulators of Lamin A Splicing. HeLa LMNA splicing GFP/RFP minigene ratio, 48 h. Potency, µM (doses to about 46.1 µM), without a hit: top-dose ratio change, negative = inhibition, hits mostly inhibitors. 0.01% of 200,000 active; active means well fitted inhibition curve with a large enough effect in the signal ratio, with a control signal flat, not every such curve was filed as active; inconclusive means small, poorly fitted or top-dose-only effect, or effect the other way, or a change in a side signal; the % refers to the signal ratio; further: potency means the concentration at half of the fitted maximal effect; on the % scale 0 is the no-effect control and ±100 the full control effect
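S3 HeLa stable clones carrying a lamin A-EGFP splicing minigene plus DsRed2 were seeded at 600 cells/well in Opti-MEM with 2% FBS, pin-dosed and incubated 48 h at 37°C. Acumen cytometry (488 nm) gave the GFP/RFP total-intensity ratio.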
ALDH1A1 inh-2: Inhibitors of Aldehyde Dehydrogenase 1 (ALDH1A1): Followup Confirmation and Counterscreen | shares compounds with ALDH1A1 inh-1 | purified ALDH1A1, NADH fluorescence, propionaldehyde/NAD+ | Potency, µM (top dose mostly 57.1 µM), without a hit: at the highest dose activity change, negative = inhibition, usual class: inhibitors | 90% of 90 active; calls by dose curve
Sfp PPTase conf: Confirmation qHTS Assay for Inhibitors of Bacillus subtilis Sfp phosphopantetheinyl transferase (PPTase); shares compounds with Sfp PPTase inh; Sfp PPTase enzymatic assay, qHTS titration; Potency, µM (titrated, usually from 114 µM), without a hit: at the top dose activity change, negative = inhibition, most hits filed as inhibitors; 79% of 380 active; AID 2701, 2010;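 further: potency means the concentration at half of the fitted maximal effect; plate controls were uninhibited Sfp reaction for no effect and no enzyme control for full effect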
Sfp gel assay: Gel-Based Assay for Inhibitors of Bacillus subtilis Sfp phosphopantetheinyl transferase (PPTase); shares compounds with Sfp PPTase inh; purified Sfp, gel-based phosphopantetheinylation read-out; Potency, µM, hits mostly inhibitors; 20% of 210 active;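 active means potency below 100 µM; inconclusive means dose-dependent response but potency above 100 µM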;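 further: band intensities scaled against SCH202676 control wells before curve fitting; potency is an IC50 for inhibitors of Sfp transfer activity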
Active calls of the source: *; i = inactive; u = inconclusive; x = not tested or not shown; ! = a repeat was not active; [ ] = dose if it differs, or a comment. Compounds with a hit are over-represented: about 13% of the library has one in this group of screens. Unless noted, the call rests on the fitted dose curve; in most records, active means well fitted curve in the direction sought with a large enough effect; inconclusive means small, poorly fitted or top-dose-only effect, or another doubt; inactive means no such curve, though single readings can be large; an effect the other way counts as inactive or inconclusive.

SMILES	JMJD2E inh	ALDH1A1 inh-1	G9a block	miR-21 act	Sfp PPTase inh	LMNA splice mod	others
CN(C)C1C(=O)C(C(N)=O)=C(O)[C@@]2(O)C(=O)C3=C(O)c4c(O)ccc(Cl)c4[C@](C)(O)C3CC12 (stereo partly specified)	14%	21%	u	x	-60%	x
O=C(CNC(=O)c1ccc(Cl)cc1)Nc1ccc(Br)cc1C(=O)c1ccccc1	-2%	u	-14%[59 µM]	5%	9%	-11%
O=C1C=CC[C@@H]2[C@H]3CCCN4CCC[C@@H](CN12)[C@@H]34	-3%	2%	x	x	-7%	x
Cc1cccc(CN2CCc3nc(N4CCN(c5ccccn5)CC4)ncc3C2)c1	x	x	u	u	x	-3%[46 µM]
O=c1oc(Cl)c(Cl)c2ccccc12	4%	0.56µM*	6.7µM*	x	35µM*	u	ALDH1A1 inh-2=0.25µM*
CCCCCCCCCCCCC/C=C/[C@@H](O)[C@@H](N)COP(=O)(O)O	-5%	16%	34%[59 µM]	x	3%	x
Cn1cc(NC(=O)CCl)cn1	-5%	18µM*	u	22%	24%	x
CCC(C=C[C@@H]1OC(=O)C=C[C@H]1C)=C[C@H](C)CC=CC(C)=C[C@@H](C)C(=O)[C@@H](C)[C@H](O)[C@@H](C)CC(C)=CC(=O)O	x	0.22µM*	u	x	0.71µM*	x	ALDH1A1 inh-2=1.1µM*
CN[C@@H](C)[C@H](O)c1ccccc1	3.5µM*	0.5µM*	0.045µM*	x	x	u	ALDH1A1 inh-2=0.45µM*
O=C(CNC(=O)c1ccc(Cl)cc1)OCC(=O)c1ccc2c(c1)OCCO2	1%	u	-30%[59 µM]	-9%	23%	8%
C[C@]12CC[C@@H]3c4ccc(O)c(O)c4CC[C@H]3[C@@H]1CC[C@@H]2O	1.4µM*	x	u	11%	3.2µM*	u	Sfp PPTase conf=6.6µM*;Sfp gel assay=2.1µM*
Cc1ccc(-n2c(/C=C/c3ccccn3)nc3ccccc3c2=O)cc1	x	x	82%	9%	1%	x
NC(=O)c1ncn(C2OC(CO)C(O)C2O)n1 (stereo unspecified)	-2%	-10%	x	x	56µM*	u	Sfp PPTase conf=83µM*;Sfp gel assay=56µM*
Oc1ccccc1-c1ccccc1	x	18µM*	21%[59 µM]	x	13%	6%
ClCC(Cl)Cl	x	-7%	x	x	x	x
CCOC(=O)c1c(C)n(Cc2ccco2)c2ccc(OC)cc12	u	-8%	9%	-9%	-16%	-9%
C=C(C)c1ccccc1 (tested in a mixture with another compound)	x	1%[13.5 µM]	x	x	x	x
CCOC(=O)[C@]1(C#N)[C@@H]2C=CC(C(C)=O)=CN2[C@@H](C(N)=O)[C@@H]1c1ccsc1	2%	u	-45%[59 µM]	1%	40µM*	9%	Sfp PPTase conf=u;Sfp gel assay=u
Nc1nc(/C(=C/CC(=O)O)C(=O)NC2C(=O)N3C(C(=O)O)=CCSC23)cs1 (stereo unspecified)	u	u	-10%[2.33 µM]	x	56µM*	u	Sfp PPTase conf=42µM*;Sfp gel assay=u
COc1ccc(CCNCc2ccc(C)s2)cc1OC	-2%	2%	-28%	-4%	11%	14%[46 µM]
CC(C)(C#N)O[C@H]1OC(CO)C(O)C(O)C1O (stereo partly specified)	-2%	5%	x	x	14%	-11%
C[C@]12CC[C@@H]3c4cc(O)c(O)cc4CC[C@H]3[C@@H]1CC[C@@H]2O	u	x	8.9µM*	16%	4µM*	u	Sfp PPTase conf=21µM*;Sfp gel assay=6.2µM*
Cn1c(=O)n(CC(=O)N2CCC3(CC2)OCCO3)c(=O)c2ccccc21	u	-5%	16%[59 µM]	-15%	1%	-4%
CC(C)N(C(=O)CCl)c1ccccc1	-2%	0.028µM*	x	x	3%	u	ALDH1A1 inh-2=0.05µM*
O=c1c2cc(Cl)cc(Cl)c2nc(CN2CCOCC2)n1-c1ccccc1F	2%	14µM*	u	-8%	-15%	14%
SMILES	JMJD2E inh	ALDH1A1 inh-1	G9a block	miR-21 act	Sfp PPTase inh	LMNA splice mod	others
CCCCC(CC)COC(=O)c1ccccc1O (stereo unspecified)	x	6%	36%[59 µM]	x	3%	u
COc1ccc2c(c1)CCC1[C@@H]2CCC2(C)[C@@H](NCCCCCCN3C(=O)C=CC3=O)CC[C@@H]12 (stereo partly specified)	-8%	0.11µM*	x	x	-26%	x	ALDH1A1 inh-2=0.5µM*
C[C@]12CC[C@@H]3c4ccc(OC(=O)N(CCCl)CCCl)cc4CC[C@H]3[C@@H]1CC[C@@H]2O	x	x	u	x	0%	x
C[C@@H]1O[C@H](C[N+](C)(C)C)CS1	-6%	-5%	2µM*	x	x	5%
NC(=O)c1cn(C2OC(CO)C(O)C2O)c2ncnc(N)c12 (stereo unspecified)	2%	u	u	28%	6%	u
Oc1ccccc1-[n+]1c(-c2ccccc2)cc(-c2ccccc2)cc1-c1ccccc1	x	x	-7%[12.7 µM]	x	x	x
CCCCCOc1c(OC)ccc2cc(C(=O)NCc3ccc4c(c3)OCO4)c(=O)[nH]c12	x	u	36%[59 µM]	x	-7%	x
Clc1ccc(COC(Cn2ccnc2)c2ccc(Cl)cc2Cl)cc1 (stereo unspecified)	15%	u	-28%[2.33 µM]	27%	56µM*!	u	Sfp PPTase conf=u;Sfp gel assay=i
C[C@]12C/C(=C/O)C(=O)C[C@@H]1CC[C@@H]1[C@@H]2CC[C@@]2(C)[C@H]1CC[C@]2(C)O	x	0.071µM*	18µM*	x	1%	u

From PubChem BioAssay
